# Measured values: PubChem BioAssay (Tox21)
# “And” between values parts separate entries of the source, which are not always exact repeats. Equal values may be shown once. Inconclusive results are not listed. Entries that show only a call come without a potency. Some structures have more than one record in an assay (separate samples or runs), and their calls can disagree. The source made the active and inactive calls. Unless noted, calls follow the shape of the dose curve; as a rule, active = well fitted curve in the direction sought with a large enough effect in the repeat runs; inconclusive = weak or mixed curves; inactive = no such curve, though single readings can be large; an effect the other way counts as inactive or inconclusive.
# How the values were obtained:
# [1] = biological target: Progesterone receptor (Homo sapiens) (UniProt P06401); assay: qHTS assay to identify small molecule antagonists of the progesterone receptor (PR) signaling pathway (AID 1346795; active = well fitted inhibition curve with a large enough effect in the signal ratio in the repeat runs, not every such curve was filed as active; the % refers to the signal ratio; also: potency is read from the fitted curve at half-maximal effect)
# Chain of Progesterone receptor (Homo sapiens) (P06401 whole entry, looked up): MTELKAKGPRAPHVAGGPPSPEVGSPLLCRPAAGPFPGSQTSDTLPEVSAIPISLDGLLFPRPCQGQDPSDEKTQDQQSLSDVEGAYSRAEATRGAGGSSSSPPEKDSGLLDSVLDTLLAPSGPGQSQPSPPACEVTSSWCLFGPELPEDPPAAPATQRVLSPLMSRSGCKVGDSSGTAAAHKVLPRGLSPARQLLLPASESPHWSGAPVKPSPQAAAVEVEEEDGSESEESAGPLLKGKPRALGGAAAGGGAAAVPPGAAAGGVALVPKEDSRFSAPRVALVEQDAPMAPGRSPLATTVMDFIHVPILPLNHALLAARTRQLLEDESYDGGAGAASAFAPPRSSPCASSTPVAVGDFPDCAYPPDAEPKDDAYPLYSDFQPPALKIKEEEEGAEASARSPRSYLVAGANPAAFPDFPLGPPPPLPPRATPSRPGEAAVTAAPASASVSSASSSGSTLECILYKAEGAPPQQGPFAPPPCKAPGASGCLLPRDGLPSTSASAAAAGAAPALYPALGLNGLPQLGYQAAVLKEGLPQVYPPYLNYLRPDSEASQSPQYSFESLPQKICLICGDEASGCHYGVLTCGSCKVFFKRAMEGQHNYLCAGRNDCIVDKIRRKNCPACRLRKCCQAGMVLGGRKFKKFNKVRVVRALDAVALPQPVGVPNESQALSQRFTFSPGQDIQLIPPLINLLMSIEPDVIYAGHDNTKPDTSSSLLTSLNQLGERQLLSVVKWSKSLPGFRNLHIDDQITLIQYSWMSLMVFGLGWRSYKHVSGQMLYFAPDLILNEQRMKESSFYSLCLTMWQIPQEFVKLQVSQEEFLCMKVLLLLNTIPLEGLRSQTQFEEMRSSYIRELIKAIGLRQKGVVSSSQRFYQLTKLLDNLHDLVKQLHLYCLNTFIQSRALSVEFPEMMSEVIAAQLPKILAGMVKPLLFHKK
# Summary of the method: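 Screening used a GripTite HEK293T line with PR-responsive UAS-beta-lactamase. Cells were challenged with compound in the presence of 1 nM R5020 final for 16 hr at 37C; B/G FRET substrate, 2 hr room temperature, fluorescence.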
# [2] = qHTS assay to identify small molecule antagonists of the progesterone receptor (PR) signaling pathway - cell viability counter screen (AID 1346798); also: nearly all actives have a fitted effect of over 50% in size; also: potency is read from the fitted curve at half-maximal effect
# Summary of the method: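 Measures cytotoxicity in parallel with the PR antagonist reporter read: HEK293T PR-UAS-bla cells get compound and R5020 for 16 hr, and remaining viable cells are quantified by CellTiter-Glo luminescence.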
# [3] = qHTS assay to identify small molecule agonists of the progesterone receptor (PR) signaling pathway - cell viability counter screen (AID 1346799; calls by dose curve; also: nearly all actives have a fitted effect of over 45% in size)
# Summary of the method: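 Using the same plates as the PR reporter screen, HEK293T PR-UAS-bla cells received compounds for 16 hr at 37C and were then lysed with CellTiter-Glo; luminescence was read 30 min later at room temperature.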
# [4] = qHTS assay to identify small molecule agonists of the TGF-beta/Smad signaling pathway - cell viability counter screen (AID 1346829); also: nearly all actives have a fitted effect of over 45% in size; also: potency is read from the fitted curve at half-maximal effect
# Summary of the method: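 Cytotoxicity counter screen: CellTiter-Glo luminescence (30 min, room temperature) measured in the SBE-bla HEK 293T reporter wells after 5 hr compound treatment at 37 C and the 2 hr substrate step.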
# [5] = qHTS assay to identify small molecule agonists of the TGF-beta/Smad signaling pathway (AID 1346859; active = well fitted activation curve with a large enough effect in the signal ratio in the repeat runs, not every such curve was filed as active; the % refers to the signal ratio; also: series mostly up to about 77 µM)
# Summary of the method: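 Beta-lactamase reporter activity downstream of Smad binding elements was measured in stably transfected HEK 293T cells; compounds were incubated for 5 hr, substrate for 2 hr at room temperature.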
# [6] = Human pregnane X receptor (PXR) small molecule agonists, qHTS cell viability counter screen (AID 1346977); also: nearly all actives have a fitted effect of over 50% in size; also: potency is read from the fitted curve at half-maximal effect
# Summary of the method: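 After a 5hr pre-incubation, PXR-Luc HepG2 cells received compounds plus positive control in DMSO and were kept 24hr at 37C. Cell viability was quantified by fluorescence from CellTiter-Fluor added for the final hour.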
# [7] = Caspase-3/7 induction in HepG2 cells by small molecules, qHTS assay (AID 1346978); also: nearly all actives have a fitted effect of over 15% in size; also: potency is read from the fitted curve at half-maximal effect
# Summary of the method: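 Caspase-3/7 induction was measured by Caspase-Glo 3/7 luminescence (30 min, room temperature) after a 17 hr compound exposure of wild-type HepG2 cells seeded at 2,000 per well and pre-incubated 5 hr.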
# [8] = biological target: Thyrotropin-releasing hormone receptor (Homo sapiens) (UniProt P34981); assay: qHTS assay to identify small molecule antagonists of the thyrotropin-releasing hormone receptor (TRHR) signaling pathway (AID 1346877; active = well fitted inhibition curve with a large enough effect in the repeat runs, not every such curve was filed as active; also: series mostly up to about 51 µM)
# Chain of Thyrotropin-releasing hormone receptor (Homo sapiens) (P34981 whole entry, looked up): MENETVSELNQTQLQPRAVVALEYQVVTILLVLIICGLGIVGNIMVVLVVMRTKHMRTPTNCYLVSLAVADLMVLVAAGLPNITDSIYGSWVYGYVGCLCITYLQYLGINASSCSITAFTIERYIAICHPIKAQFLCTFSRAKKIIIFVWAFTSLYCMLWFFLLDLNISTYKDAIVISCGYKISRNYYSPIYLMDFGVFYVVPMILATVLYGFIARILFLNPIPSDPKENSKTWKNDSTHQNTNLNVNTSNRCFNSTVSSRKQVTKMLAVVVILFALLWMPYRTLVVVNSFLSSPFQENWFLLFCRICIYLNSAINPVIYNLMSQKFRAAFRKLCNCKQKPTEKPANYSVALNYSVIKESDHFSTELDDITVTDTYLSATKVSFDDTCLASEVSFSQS
# Summary of the method: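 Following an 18 h incubation at 37 °C and a 2 h calcium dye load, TRHR-HEK293 cells were exposed to compound (5 min, room temperature) and challenged with TRH, 1 nM final.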
# [9] = biological target: Thyrotropin-releasing hormone receptor (Homo sapiens) (UniProt P34981); assay: qHTS assay to identify small molecule agonists of the thyrotropin-releasing hormone receptor (TRHR) signaling pathway (AID 1346891; calls by dose curve;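 also: HEK293 cells expressing TRHR with calcium dye readout; series mostly up to about 58 µM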)
# Summary of the method: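 Overnight-plated (18 h, 37 °C, 5% CO2) TRHR-Hek293 cells; 2 h calcium dye at 37 °C; compound in DMSO; 3-min kinetic fluorescence read.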
# [10] = qHTS assay to identify small molecule antagonists of the TGF-beta/Smad signaling pathway - cell viability counter screen (AID 1346824); also: nearly all actives have a fitted effect of over 50% in size; also: potency is read from the fitted curve at half-maximal effect
# Summary of the method: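 Cytotoxicity counter-screen run in the same wells as the beta-lactamase Smad reporter read: CellTiter-Glo luminescence after 30 min at room temperature. HEK 293T SBE-bla cells had 5 hr compound exposure at 37 C with TGF-beta1 (0.25 ng/mL stock).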
Structure (SMILES),Potency [1],Potency [2],Potency [3],Potency [4],Potency [5],Potency [6],Potency [7],Potency [8],Potency [9],Potency [10]
Cc1cc(-c2ccc(N)c(C)c2)ccc1N,61.8 µM (active) and 48.4 µM (active) and 17.2 µM (active),inactive,inactive,inactive,inactive,inactive,inactive,,,
Nc1ccccc1,inactive,inactive,,inactive,inactive,inactive,inactive,inactive,inactive,
CC[N+]1(C)CCCC1,inactive,inactive,,inactive,inactive,inactive,inactive,,,inactive
CCCCCCCCCCCCOS(=O)(=O)O,inactive,inactive,,inactive,inactive,inactive,inactive,,,inactive
Cc1cc(Cl)ccc1OCC(=O)O,inactive,inactive,inactive,inactive,inactive,inactive,inactive,,,
O=c1[nH]c(=O)n(Cl)c(=O)n1Cl,inactive,inactive,,inactive,inactive,inactive,inactive,inactive,inactive,
CCCC[n+]1cccc(C)c1,inactive,inactive,,inactive,inactive,inactive,inactive,inactive,inactive,
O=C(O)C(Cl)(Cl)Cl,inactive,inactive,inactive,inactive,inactive,inactive,inactive,inactive,inactive,inactive
COc1ccc(N)cc1,inactive,inactive,,inactive,inactive,inactive,inactive,,,inactive
N#CS,inactive,inactive,inactive,inactive,inactive,inactive,inactive,inactive,inactive,
O=[N+]([O-])O,inactive,inactive,inactive,inactive,inactive,inactive,inactive,,,
CC(Cl)(Cl)C(=O)O,inactive,inactive,inactive,inactive,inactive,inactive,inactive,,,inactive
O=C(O)CC(O)(CC(=O)O)C(=O)O,inactive,inactive,,inactive,inactive,inactive,inactive,inactive,inactive,inactive
CCCCCCCCCCn1cc[n+](C)c1,31.4 µM (active) and 48.5 µM (active) and 27.3 µM (active),inactive,,inactive,inactive,2.76 µM (active),inactive,,,inactive
CC(=O)[O][Hg][c]1ccccc1,2.15 µM (active),4.81 µM (active) and 3.86 µM (active) and 5.31 µM (active),,8.63 µM (active) and 7.76 µM (active) and 9.52 µM (active),,2.24 µM (active) and 3.06 µM (active) and 4.73 µM (active),inactive,,,7.69 µM (active) and 8.71 µM (active) and 10.7 µM (active)
O=P1(N(CCCl)CCCl)NCCCO1 (stereo not drawn),inactive,inactive,inactive,inactive,inactive,inactive,inactive,inactive,inactive,inactive
CCCC[n+]1ccccc1,inactive,inactive,inactive,inactive,inactive,inactive,inactive,,,inactive
O=C(O)CCl,inactive,inactive,inactive,inactive,inactive,inactive,inactive,inactive,inactive,
COCC(=O)N(c1c(C)cccc1C)C(C)C(=O)OC (stereo not drawn),inactive,inactive,,inactive,inactive,inactive,inactive,inactive,inactive,
CCCC[N+]1(C)CCCC1,inactive,inactive,,inactive,inactive,inactive,inactive,,,inactive
CCCCCCCCn1cc[n+](C)c1,inactive,inactive,,inactive,inactive,9.68 µM (active) and 7.76 µM (active) and 8.72 µM (active),inactive,,,inactive
O=C(O)C(Cl)Cl,inactive,inactive,,inactive,inactive,inactive,inactive,inactive,inactive,
CCNc1nc(Cl)nc(NCC)n1,inactive,inactive,inactive,inactive,inactive,inactive,inactive,inactive,inactive,inactive
COc1ccccc1N,inactive,inactive,,inactive,inactive,inactive,inactive,inactive,inactive,
Oc1ccccc1-c1ccccc1,inactive,inactive,inactive,inactive,inactive,inactive,inactive,inactive,inactive,inactive
Cc1cc(Cl)ccc1N,inactive,inactive,inactive,inactive,inactive,inactive,inactive,inactive,inactive,
CCCn1cc[n+](C)c1,inactive,inactive,,inactive,inactive,inactive,inactive,inactive,inactive,

Structure (SMILES),Potency [1],Potency [2],Potency [3],Potency [4],Potency [5],Potency [6],Potency [7],Potency [8],Potency [9],Potency [10]
CCCCCCCCCCCC(=O)O,inactive,inactive,inactive,inactive,inactive,inactive,inactive,,,inactive
O=c1nc(O)n(Cl)c(=O)n1Cl,inactive,inactive,,inactive,inactive,inactive,inactive,inactive,inactive,inactive
CC[N+](CC)(CC)CC,inactive,inactive,inactive,inactive,inactive,inactive,inactive,,,
Nc1ccc(-c2ccc(N)cc2)cc1,inactive,inactive,,inactive,inactive,inactive,inactive,inactive,inactive,
OCCOc1ccccc1,inactive,inactive,,inactive,inactive,inactive,inactive,,,inactive
CCC[N+]1(C)CCCC1,inactive,inactive,,inactive,inactive,inactive,inactive,,,
O=C(O)c1nc(Cl)ccc1Cl,inactive,inactive,,inactive,inactive,inactive,inactive,,,
CC(=O)O,inactive,inactive,,inactive,inactive,inactive,inactive,,,
O=S(=O)(O)O,,inactive,inactive,inactive,inactive,inactive,inactive,,,inactive
Nc1ccc(Cl)cc1,,inactive,inactive,inactive,inactive,inactive,inactive,inactive,inactive,
CCOP(=S)(OCC)Oc1ccc2c(C)c(Cl)c(=O)oc2c1,,,,inactive,,inactive,inactive,inactive,inactive,
Oc1cccc2cccnc12,4.6 µM (active) and inactive,,,inactive,inactive,,54.8 µM (active) and inactive and 10.6 µM (active),,,
COP(=O)(OC)C(O)C(Cl)(Cl)Cl (stereo not drawn),,inactive,inactive,inactive,inactive,inactive,inactive,inactive,inactive,
C1CCC(NC2CCCCC2)CC1,inactive,inactive,,inactive,inactive,inactive,inactive,inactive,inactive,
CN(C)[C@@H]1C(=O)C(C(N)=O)=C(O)[C@@]2(O)C(=O)C3=C(O)c4c(O)cccc4[C@@](C)(O)[C@H]3[C@H](O)[C@@H]12,,inactive,inactive,inactive,inactive,inactive,inactive,,,inactive
CC[n+]1ccccc1,inactive,,,inactive,inactive,inactive and 6.06 µM (active),inactive,,,
CCCC[N+]1(C)CCCCC1,inactive,inactive,,inactive,inactive,inactive,inactive,,,
CCC[N+]1(C)CCCCC1,inactive,inactive,,inactive,inactive,inactive,inactive,,,
CCCCn1cc[n+](C)c1C,inactive,inactive,,inactive,inactive,inactive,inactive,,,
C[C@]12CCC(=O)C=C1CC[C@@H]1[C@@H]2CC[C@]2(C)C(=O)CC[C@@H]12,,,,inactive,inactive,inactive,inactive,inactive,inactive,inactive
CCCCCC[n+]1ccccc1,inactive,inactive,,inactive,inactive,,inactive,,,
O=C(O)COc1ccc(Cl)cc1Cl,inactive,inactive,,inactive,inactive,inactive,inactive,,,
CCCCCCCCCCCCCC[P+](CCCCCC)(CCCCCC)CCCCCC,inactive,30.8 µM (active),,15.6 µM (active) and 24.7 µM (active) and inactive,inactive,3.87 µM (active) and 6.16 µM (active) and 1.72 µM (active),inactive,,,
C=CCOC(Cn1ccnc1)c1ccc(Cl)cc1Cl (stereo not drawn),6.13 µM (active) and 6.68 µM (active),24.4 µM (active) and 15.4 µM (active) and 11.9 µM (active),,inactive,inactive,48.6 µM (active),inactive,inactive,inactive,
Nc1ccc(-c2ccc(N)c(Cl)c2)cc1Cl,,,inactive,inactive,inactive,3.98 µM (active) and 54.5 µM (active),13.8 µM (active),inactive,inactive,inactive
CCCCCCCCCCCCCCCCn1cc[n+](C)c1,inactive and 21.7 µM (active),,,,inactive,,inactive,,,
CCCC[n+]1ccccc1C,inactive,inactive,,inactive,inactive,inactive,inactive,,,
